Only some compounds are listed: those with a hit (about 2.4% of all), similar ones and a draw of the others.
Platelet DG rel: platelet dense granule release activity. hit rate 0.22% among 300,000. inhibition, %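 (compounds screened at 7.5 µM in platelet-rich plasma)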. human platelet-rich plasma, SFLLRN dense granule ATP release, luminescence. AID 1663;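 active = mean replicate score, as percent of positive control, at or above 50; inconclusive = mean below 50 but at least one replicate at or above 50; inactive = mean and every replicate below 50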
SENP8 block-1: inhibitors of human SENP8 protease; AID 602440; inhibition, % at 20 µM; hit rate 0.64% among 360,000; recombinant SENP8, Nedd8 substrate fluorescence; Q96LD8; in the data active = inhibition mostly above about 40%, no sharp cut-off; inactive = mostly below about 27%
Target sequence (Q96LD8 whole entry, looked up): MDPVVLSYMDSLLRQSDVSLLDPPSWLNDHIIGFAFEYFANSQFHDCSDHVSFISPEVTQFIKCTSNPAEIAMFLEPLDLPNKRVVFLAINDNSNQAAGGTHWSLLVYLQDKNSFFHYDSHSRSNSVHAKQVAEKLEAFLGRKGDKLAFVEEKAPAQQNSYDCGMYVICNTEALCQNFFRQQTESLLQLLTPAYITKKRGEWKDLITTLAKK
SENP7 block: inhibitors of human SENP7 protease. recombinant SENP7, Z-RLRGG-aminoluciferin luminescence, 40 min. inhibition, % at 5 µM. hit rate 1.5% among 330,000. AID 434973;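 active = inhibition above about 50% at the single test dose, limit read from the data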
Target sequence (Q9BQF6 706-1050 limits assumed): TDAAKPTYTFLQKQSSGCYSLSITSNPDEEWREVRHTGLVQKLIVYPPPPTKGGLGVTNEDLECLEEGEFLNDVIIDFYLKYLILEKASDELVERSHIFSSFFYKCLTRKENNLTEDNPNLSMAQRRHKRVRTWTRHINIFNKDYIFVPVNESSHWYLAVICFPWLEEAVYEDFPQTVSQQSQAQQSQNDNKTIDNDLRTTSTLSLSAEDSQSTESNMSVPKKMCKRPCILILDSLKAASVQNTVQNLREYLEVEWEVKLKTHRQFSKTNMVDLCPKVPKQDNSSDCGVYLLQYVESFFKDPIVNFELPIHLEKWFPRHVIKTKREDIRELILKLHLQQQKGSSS
SENP8 block-2: inhibitors of human SENP8 protease. Q96LD8. purified SENP8, Z-RLRGG-aminoluciferin cleavage, luminescence. inhibition, % at 10 µM. hit rate 1.2% among 330,000. AID 2540; in the data active = inhibition above about 50%
SENP6 inh: SENP6 protease inhibition; Q9GZR1; Recombinant SENP6 catalytic domain, aminoluciferin luminescence; inhibition, % at 10 µM; hit rate 1.8% among 330,000;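 active = inhibition above about 50% at the single tested dose, limit read from the data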
Hits are given with their value; n = inactive; u = inconclusive; x = not tested or not shown.

SMILES	Platelet DG rel	SENP8 block-1	SENP7 block	SENP8 block-2	SENP6 inh
Clc1cccc(Cl)c1C1Nc2cccc3cccc(c23)N1	n	n	n	n	n
Cc1cc(C)c(NC(=O)COC(=O)c2ccc([N+](=O)[O-])s2)c(C)c1	n	n	n	n	n
C=CCC[C@@H](Cc1ccc(F)cc1)C(=O)OC[C@H](C)NC(=O)[C@@H](CC=C)CC(=O)N[C@@H](CO)Cc1ccccc1	x	n	n	n	n
CCN(CC)CCn1c2c(c(SCC(=O)Nc3ccccc3Cl)nc1=O)CCC2	n	n	n	n	n
Cc1ccccc1CSCC(=O)N/N=C/c1cccs1	x	43	n	n	n
COc1cccc(/C=N/NC(=O)CNC(=O)/C=C\c2ccccc2)c1O	n	n	n	n	n
Cc1ccc(C(O)(C(=O)NNc2ccc3ccccc3n2)c2ccc(C)cc2)cc1	n	n	n	n	n
Cc1[nH]n(-c2nc(-c3ccc(Cl)cc3)cs2)c(=O)c1N=Nc1ccc(O)cc1	n	41.1	n	n	n
C(=Nc1cccc2c(N=Cc3ccco3)cccc12)c1ccco1	n	n	n	71.6	85.8
Cc1nn(CC(=O)Nc2cccnc2)c(C)c1[N+](=O)[O-]	61	n	n	n	n
Cc1ccc2sc(NNC(=O)c3cc(-c4cccs4)nc4ccccc34)nc2c1C	n	x	x	x	x
CC1CCCCC1NC(=O)COC(=O)COc1ccccc1Cl (stereo not given)	n	n	n	n	n
CC1=NCCN1CCNC(=O)Nc1cc(C)cc(C)c1	n	n	n	n	n
CCOC(=O)C1CCN(C(=O)c2c(C)oc3c2C(=O)c2ccccc2C3=O)CC1	n	60	n	n	n
Cc1cccc(C(=O)NCC(=O)OCC(=O)N2CCc3ccccc32)c1	n	n	n	n	n
Brc1ccc(N=Nc2ccc3ccccc3n2)cc1	69	n	100	96	97
Cc1cc2ccccc2nc1SCC(=O)N1c2ccccc2CC1C (stereo not given)	67	n	n	n	n
Cc1nnc(N/N=C\c2ccc(-c3cccc(C(=O)O)c3)o2)n1N	n	n	n	n	52
Nc1[nH]ncc1N=Nc1ccc(Cl)cc1	n	47.9	n	n	n
CCOc1ccc(NC(=O)COc2ccc(C(=O)NC(C)c3ccc(S(N)(=O)=O)cc3)cc2OC)cc1 (stereo not given)	x	n	n	n	n
C/C(=N\Nc1cccc2cccnc12)c1ccc[nH]1	n	n	57	75	n
Cn1cc(S(=O)(=O)N2CCCC2)cc1C(=O)N1CCN(c2cccc(Cl)c2)CC1	59	n	n	n	n
O=c1cc(-c2ccc(O)cc2)oc2c(O)c(O)c(O)c(O)c12	x	71	n	n	n
COc1ccccc1N1CCN(C(c2ccc(N(C)C)cc2)c2nnnn2CCc2ccccc2)CC1 (stereo not given)	n	46.6	n	n	n
COc1ccc(C(=O)COC(=O)CN2C(=O)c3ccccc3C2=O)c(OC)c1	n	n	n	n	n
SMILES	Platelet DG rel	SENP8 block-1	SENP7 block	SENP8 block-2	SENP6 inh
O=C1NCCCC2c3cc(O)c4ccccc4c3OC12N1CCCCC1 (stereo not given)	x	x	n	63	71
O=C(/C=C/c1ccc2c(c1)OCO2)c1ccc(F)cc1	n	n	n	n	n
CCOC(=O)Oc1ccc(C(=O)OCCCN(C)C)cc1OC	n	n	n	n	n
O=c1nc(Nc2cccc(Cl)c2)oc2cc(Cl)oc(=O)c12	n	n	n	95	95
CCOc1ccc(NC(=O)Nc2ccccc2SC)cc1	n	n	99	95	98
O=C(CCc1ccccc1)Nc1nncs1	58.9	n	n	n	n
COc1ccccc1NS(=O)(=O)c1c(C)[nH]c(C)c1C(=O)N1CCCC1	n	n	n	n	n
COCc1[nH][nH]c(=O)c1C=Nc1ccccc1	n	n	n	n	n
COc1ccc(/C=C\c2nc(=O)c3ccccc3o2)cc1	n	n	62.8	66.2	72.2
Cc1ccc2nc(NC(=O)Cc3cccs3)sc2c1	n	n	54	n	63
COc1cccc2cc(-c3ccnc(N)n3)oc12	n	n	53.3	n	n
O=C(/C=C/c1cccs1)N1CCc2ccccc21	n	n	97.8	93.4	n
COc1ccc(N(CC(=O)Nc2cccnc2)S(=O)(=O)c2ccccc2)cc1OC	n	n	n	n	n
CC(=O)c1cccc(-c2ccnc3c2CC(C(=O)Nc2ccccc2)O3)c1 (stereo not given)	x	n	x	x	x
Cc1ccc(NC(=O)C2CC(=O)N(CCc3ccccc3)C2)c(C)c1 (stereo not given)	n	n	n	n	n
CC(C)(C)NC(=O)CN(CCN1CCOCC1)C(=O)CNS(=O)(=O)c1ccc(Cl)cc1	n	n	n	n	n
COc1ccccc1N1CCN(/N=C/C(Cl)=C/c2ccccc2)CC1	n	n	n	57	72
CCOc1ccc(NC(C)c2cc(Cl)ccc2O)cc1 (stereo not given)	n	46	n	n	n
CCN1C(=O)[C@H]2[C@@H](c3ccc(-c4ccc(F)cc4)c(OC)c3)N[C@@](CC(C)C)(C(=O)OC)[C@H]2C1=O	n	x	n	n	n
CC(C)Cn1c(=O)c2ccccc2n2c(CCC(=O)NCC3CCCO3)nnc12 (stereo not given)	n	n	n	n	n
C[n+]1ccc(CC2C(=[N+]([O-])[O-])C=Nc3ncnn32)cc1 (stereo not given)	x	n	x	x	x
CCC(=Nc1ccc(N)cc1)C1=C(O)C(C(=O)OC)C(C)(C)CC1=O (stereo not given)	n	70	n	n	n
CC1CCN(S(=O)(=O)c2nnc(NC(=O)c3cccc([N+](=O)[O-])c3)s2)CC1	n	n	n	n	n
Cn1ccs/c1=N\C(=O)Nc1cccc(C(F)(F)F)c1	n	n	n	n	n
O=[N+]([O-])c1c(Nc2cccc(O)c2)cc(Cl)c2nonc12	60	n	n	n	n
SMILES	Platelet DG rel	SENP8 block-1	SENP7 block	SENP8 block-2	SENP6 inh
NC(=O)CSc1cn(Cc2ccc(F)cc2)c2ccccc12	59.2	n	n	n	n
COc1cc([N+](=O)[O-])cc(/C=N/NC(=O)c2ccc(C)nc2)c1O	n	n	77	58	75
CCOC(=O)c1ccc(NC(=O)c2cnccn2)cc1	n	n	n	n	n
Cc1ccc(-c2ccc(OC(=O)c3ccc(=O)[nH]c3)c(C)c2)cc1	n	n	n	n	n
Cc1csc(NC(=O)/C=C/c2ccc3c(c2)OCO3)n1	n	n	61	n	77
N#Cc1ccccc1OCC(=O)NNC(=O)CNC(=O)c1ccc(Br)o1	x	n	n	n	n
CCOC(=O)C1CCCN(C2=C(NS(=O)(=O)c3ccc(Br)cc3)C(=O)c3ccccc3C2=O)C1 (stereo not given)	n	58	n	n	n
CSc1nc(N)nc2c1ncn2CC(=O)N1CCN(c2ccccn2)CC1	x	n	n	n	n
NC(=O)c1cc(S(=O)(=O)N2CCCC2)ccc1OCCOc1ccccc1F	x	n	n	n	n
Cn1c2ccccc2c(=O)n2c(=O)c3ccccc3cc12	n	x	95.3	96.9	90.4

Screening results: PubChem, several laboratories
